Compound activity: PubChem BioAssay, National Center for Advancing Translational Sciences (NCATS)
Rows were chosen to be rich in hits. Some 1.7% of all compounds tested hit in one or more screens of this group.
HEK293 tox – cytotoxic in the GLP-1 receptor inverse agonist counter-screen. HEK293 cAMP-luciferase reporter cells, luminescence, 24 h. Potency, µM (series often up to 38.3 µM), actives largely listed as inhibitors. 0.13% of 410,000 active. AID 624418;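 further: loss of luciferase light is scored as toxicity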
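Compound-treated cells are incubated 24 hr at 37 deg C under 5% CO2 after a 12 hour attachment period, then luciferase detection reagent is added and luminescence is measured following 12 min at room temperature; lowered signal indicates toxicity.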
GLP1R ag – agonists of human GLP-1 receptor; P43220; HEK293 GLP-1R CRE-luciferase, luminescence, 4-6 h; cells express a hypersensitive GLP-1R form; Potency, µM (top dose mostly 45.6 µM), actives largely listed as activators; 0.007% of 380,000 active; AID 624172
Target sequence (P43220 whole entry, looked up): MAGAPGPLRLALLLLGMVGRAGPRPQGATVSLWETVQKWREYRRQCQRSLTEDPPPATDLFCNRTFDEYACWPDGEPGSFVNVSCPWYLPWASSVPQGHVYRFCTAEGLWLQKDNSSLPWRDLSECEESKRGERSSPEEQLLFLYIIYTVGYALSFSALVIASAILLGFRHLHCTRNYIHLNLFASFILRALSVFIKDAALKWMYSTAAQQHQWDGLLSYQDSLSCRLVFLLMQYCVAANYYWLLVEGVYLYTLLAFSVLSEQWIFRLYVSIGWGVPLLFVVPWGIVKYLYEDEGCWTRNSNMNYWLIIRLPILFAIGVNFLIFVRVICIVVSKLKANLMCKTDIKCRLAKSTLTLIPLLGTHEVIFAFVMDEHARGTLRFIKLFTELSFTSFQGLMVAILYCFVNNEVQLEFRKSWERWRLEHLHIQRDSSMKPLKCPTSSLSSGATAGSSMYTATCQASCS
RGS4 inhibitor – human RGS4 inhibition | P49798 | Transcreener GDP fluorescence polarization, RGS4-accelerated GTP hydrolysis | Potency, µM (doses to about 114 µM), usual class: inhibitors | 0.039% of 390,000 active | AID 504845; further: nearly all actives have a fitted effect of over 75% in size
Target sequence (P49798 whole entry, looked up): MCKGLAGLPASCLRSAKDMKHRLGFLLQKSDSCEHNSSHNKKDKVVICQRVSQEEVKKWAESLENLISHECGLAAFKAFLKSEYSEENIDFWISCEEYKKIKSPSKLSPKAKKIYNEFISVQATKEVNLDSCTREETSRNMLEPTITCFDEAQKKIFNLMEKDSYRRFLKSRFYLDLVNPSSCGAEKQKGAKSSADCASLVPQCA
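MLSMR compounds (23 nl, pin-transferred) preincubated 10 min at room temperature with a 500nM (2x) first reagent, then RGS4 at 900nM (2x) plus Transcreener GDP mix added; fluorescence polarization (620/688 nm) read before and after 90 min at 30 °C.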
GLP1R inv ag – acts as inverse agonist at human GLP-1 receptor | P43220 | HEK293 GLP-1R CRE-luciferase, luminescence, 24 h; GLP-1R form is constitutively active | Potency, µM (doses to about 38.3 µM), usual class: inhibitors | 1.6% of 410,000 active; further: nearly all actives have a fitted effect of over 55% in size
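GLP-1R inverse agonism mode: basal reporter luminescence in engineered HEK293 cells measured after one day of compound exposure at 37 deg C, with a 12 min room-temperature detection step.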
PTHR1 ag – PTHR1 (human) receptor agonism. 0.075% of 410,000 active. Potency, µM (top dose mostly 115 µM), usual class: activators. Q03431. HEK293 GP2 PTHR1 cells, GloSensor cAMP luminescence, 1 h; further: nearly all actives have a fitted effect of over 55% in size
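HEK-293-derived GP2 cells expressing PTHR1 and a GloSensor cAMP reporter, 3,000/well, plated overnight, given luciferin plus IBMX (each 0.5 mM as added) for 1 h at 37 °C, then compound for 1 h at 37 °C. Luminescence was read after 15 min at room temperature.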
Each line names hits and unclear results; the compound was inactive in the other large screens; ! = not active in a repeat. The call rests on the fitted dose curve; in most records, active means well fitted curve in the direction sought with a large enough effect; inconclusive means small, poorly fitted or top-dose-only effect, or another doubt; inactive means no such curve, though single readings can be large; an effect the other way counts as inactive or inconclusive.

O=c1oc2ccccc2n1Cc1ccccc1F	GLP1R inv ag inconclusive
O=[N+]([O-])c1ccc(Cl)cc1NCc1cccnc1	GLP1R inv ag 5.6µM
COc1ccc(OC)c(-c2csc(NC(=O)Cc3ccc(F)cc3)n2)c1	GLP1R inv ag inconclusive
CCc1ccc(C(=O)NCc2ccc(Cl)cc2)cc1	none
COc1cc(/C=N/NS(=O)(=O)c2ccc(C)cc2)ccc1OCc1ccc(C(=O)O)cc1	GLP1R inv ag 2.82µM
CS(=O)(=O)c1ccccc1C(=O)N1CCN(S(=O)(=O)c2ccc(C3CCCCC3)cc2)CC1	GLP1R inv ag 10µM
Cc1cccc(NC(=O)C2CCCN(S(=O)(=O)c3c(C)noc3/C=C/N(C)C)C2)c1C (stereo not given)	none (no result: GLP1R ag)
O=C(CCN1C(=O)NC2(CCCC2)C1=O)Nc1ccc(Sc2ccc(Br)cc2)cc1	GLP1R inv ag 11µM (no result: RGS4 inhibitor)
O=C(C(c1ccccc1)c1ccccc1)N1CCCc2ccccc21	GLP1R inv ag 5µM
O=C(CSc1nnc(Cc2cccs2)n1Cc1ccco1)Nc1ccc(Br)cc1	GLP1R inv ag 3.5µM
FC(F)(F)c1cc(Nc2ccccc2)nc(-c2ccccn2)n1	HEK293 tox inconclusive, GLP1R inv ag 3.5µM
CCN(CC)c1ccc(NC(=O)C2CC3CCC2C3)cc1 (stereo not given)	GLP1R inv ag 7.94µM
O=C(CCC(=O)c1ccc(F)cc1)Nc1cccc(S(=O)(=O)Nc2cccc(Cl)c2)c1	GLP1R inv ag 10µM
Cc1c(Br)c([N+](=O)[O-])nn1C(C)C(=O)N1CCCc2ccccc21 (stereo not given)	RGS4 inhibitor inconclusive, GLP1R inv ag 10µM
Cc1ccc(CNCc2c(C(=O)O)n(Cc3ccc(C)cc3)c3cc(C)ccc23)cc1	HEK293 tox inconclusive, GLP1R inv ag inconclusive
Cc1cc(Nc2cccc(Cl)c2)nc2ccc(NC(=O)c3cncc(Br)c3)cc12	HEK293 tox inconclusive, GLP1R inv ag 2µM
COCCn1c(C)cc(C(=O)CSc2nnc(C)s2)c1C	GLP1R inv ag 1.26µM
CCN1CCN(c2ccc(S(=O)(=O)N3CCOCC3)cc2NC(=O)C(C)Oc2cccc(Cl)c2)CC1 (stereo not given)	GLP1R inv ag inconclusive
COc1ccccc1CNC(=O)Cn1c(-c2cccs2)cc2cc(F)ccc21	PTHR1 ag 50µM (no result: GLP1R ag)
C=CC[C@@H](CC(=O)N[C@H](CO)Cc1ccccc1)C(=O)N[C@H](COC(=O)[C@@H](CC=C)Cc1ccc(F)cc1)Cc1c[nH]c2ccccc12	GLP1R inv ag inconclusive
CCCCOCC(O)Cn1c(C)nc2ccccc21 (stereo not given)	none
CC(C)(C)c1ccc(OCCn2c(CCNC(=O)C3CCCCC3)nc3ccccc32)cc1	none (no result: HEK293 tox, GLP1R ag, GLP1R inv ag, PTHR1 ag)
CCCCCCCCC[n+]1cccc2c3ccccc3ccc21	HEK293 tox inconclusive, GLP1R inv ag 10µM
O=S(=O)(c1ccc(Cl)cc1)c1nc(-c2cccs2)oc1SCc1ccccc1F	GLP1R inv ag 10µM (no result: GLP1R ag)
COc1ccc(-n2cc(CNCCc3ncc(C)[nH]3)c(-c3ccccc3Cl)n2)cc1	GLP1R inv ag inconclusive
COc1ccc(N(Cc2cccs2)C(=O)COc2cccc(Cl)c2)cc1	GLP1R inv ag 14µM (no result: GLP1R ag)
Cc1ccc(-c2cc(=O)c3cc(F)ccc3[nH]2)cc1	none
Cc1cc2nc(-c3ccccc3)c(Cc3ccccc3)n2c(C)c1Br	none (no result: RGS4 inhibitor)
S=C(NCCCN1CCOCC1)N1CCN(c2nc(-c3ccc(Cl)cc3)cs2)CC1	HEK293 tox inconclusive, GLP1R inv ag 3.5µM
Cc1noc(C)c1NC(=O)Nc1cccc2c1O[C@@H](CN(C)C(=O)Nc1ccc3c(c1)OCO3)[C@@H](C)CN([C@H](C)CO)C2=O	HEK293 tox inconclusive
CC1(C)CC(=O)C(N=Nc2cc(Cl)c(Cl)c(Cl)c2)=C(O)C1	none
Cc1cnc(NC(=O)c2ccc(OCC3CCCO3)cc2)s1 (stereo not given)	GLP1R inv ag 5µM
O=C(Nc1nc2n(n1)C(c1ccccc1)C=C(c1ccccc1)N2)c1ccc(Cl)c([N+](=O)[O-])c1 (stereo not given)	none (no result: GLP1R ag)
CCCCCCCCCCCCCCCC(=O)NCC(COP(=O)([O-])OCC[N+](C)(C)C)OCC (stereo not given)	RGS4 inhibitor 21.2µM (no result: HEK293 tox, GLP1R ag, GLP1R inv ag, PTHR1 ag)
Cc1ccc(Nc2ncc(C(=O)Nc3ccc(F)cc3F)c3ccccc23)cc1Cl	none
Cc1ccc2nc(-c3ccc(NC(=O)CNC4CC4)cc3)sc2c1	GLP1R inv ag 13µM
CN1CCN(S(=O)(=O)c2ccc(N(C)Cc3ccc(OC(F)F)cc3)c([N+](=O)[O-])c2)CC1	GLP1R inv ag 10µM
CCCN1/C(=C(\C#N)C2=NS(=O)(=O)c3ccccc32)N(C)c2ccccc21	none
CCN(CC)c1ccc(C(=O)NC(=S)N2CCN(Cc3ccc4c(c3)OCO4)CC2)cc1	GLP1R inv ag 10µM
COc1ccccc1CNC(=O)CCC1N=C2c3ccccc3N=C(SCC(=O)Nc3ccc(N(C)C)cc3)N2C1=O (stereo not given)	none (no result: GLP1R ag)
CC(C)(C)NC(=O)CSc1ncnc2c1nnn2Cc1ccccc1Cl	RGS4 inhibitor inconclusive, GLP1R inv ag 4µM
COc1cccc(CN(Cc2ccco2)C(c2ccc(F)cc2)c2nnnn2C(C)(C)C)c1 (stereo not given)	GLP1R inv ag 10µM
CC(C)(CO)NCc1c(OCc2ccc(Cl)cc2)ccc2ccccc12	HEK293 tox inconclusive, GLP1R inv ag 5.6µM
CC(=O)c1cn(CC(=O)NCc2ccc3c(c2)OCO3)c2ccccc12	none
O=C(NCc1ccccc1)C1=C[C@@H](c2csc3ccccc23)C[C@@H](OCc2ccc(CO)cc2)O1	GLP1R inv ag 8.9µM
CC(=O)N=c1nc(-c2ccccc2)n(-c2ccccc2)s1	none (no result: HEK293 tox, GLP1R ag, GLP1R inv ag, PTHR1 ag)
CC(=O)O[C@]1(C(=O)CO)[C@@H](C)C[C@H]2[C@@H]3CCC4=CC(=O)C=C[C@]4(C)[C@@]3(F)[C@@H](O)C[C@]21C	none (no result: HEK293 tox, RGS4 inhibitor, GLP1R inv ag, PTHR1 ag)
O=C(Cc1c[nH]c2ccccc12)N1CCN(S(=O)(=O)c2cccc(Cl)c2Cl)CC1	HEK293 tox inconclusive, GLP1R inv ag 10µM
Cc1cccc(NC(=O)CN2C(=O)C3(SCC(=O)N3c3ccccc3)c3ccccc32)c1 (stereo not given)	GLP1R inv ag inconclusive
O=c1c2ccccc2oc2cc(-c3ccc(CN4CCOCC4)cc3)ccc12	none
CCCn1cnc2c1c(=O)n(CCCCC(C)=O)c(=O)n2C	RGS4 inhibitor 24µM! (no result: HEK293 tox, GLP1R inv ag)
CC(C)(C)N(Cc1ccccc1)C(=O)c1cc2ccccc2o1	GLP1R inv ag 2.24µM
